Only some compounds are listed: those with a hit (about 3.8% of all), similar ones and a draw of the others.
Nrf2 block: Nrf2 qHTS screen for inhibitors; Potency, µM (series often up to 46 µM), inactives show top-dose activity change, negative = inhibition, most hits filed as inhibitors; A549 ARE-Fluc reporter, luciferase luminescence, 18-24 h; 360,000 compounds, 2.1% hits; note: % is set by controls: 0 for no effect and ±100 for the full control effect; nearly all actives have a fitted effect of over 60% in size
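Nrf2 activity is the BugLite luminescence, read 15 min after reagent at room temperature, following CellTiter-Fluor cytotoxicity readout (30 min, 37C). Compound titrations were applied for 18-24 h to 5000 A549 ARE_Fluc cells/well in 5% FBS OPTI-MEM.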
HepG2 viability: qHTS for Inhibitors of TGF-b: Cytotox Counterscreen; HepG2 CAGA-GFP viability, ATP luminescence, 18 h; Potency, µM (series often up to 46.1 µM), inactives show top-dose activity change, negative = cytotoxicity, actives largely listed as cytotoxic; 410,000 compounds, 0.76% hits
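CellTiter-Glo luminescence gave cytotoxicity after 18 hours at 37 degrees C. The cells were HepG2 CAGA-GFP in 1% FBS DMEM, stimulated with 500 pg/mL TGF-beta after compound addition. %Activity was normalised to no-cell wells (complete cell-killing) and DMSO (no toxicity), and curves were fitted and classified.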
TGFb inhibitor: qHTS for Inhibitors of TGF-b; 410,000 compounds, 1.2% hits; Potency, µM (doses to about 46.1 µM), inactives show top-dose activity, negative = inhibition, most hits filed as inhibitors; HepG2 CAGA-GFP TGF-b/SMAD3 reporter, GFP fluorescence, 18 h; TGF-beta stimulated, 500 pg/mL final; AID 588855, 2011; note: % is set by controls: 0 for no effect and ±100 for the full control effect; nearly all actives have a fitted effect of over 65% in size
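Smad-responsive CAGA-GFP expression was quantified in HEPG2 cells exposed to compounds and 500 pg/mL final TGF-beta for 18 h at 37 degrees C; unstimulated wells defined full inhibition.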
A549 viability: Nrf2 qHTS screen for inhibitors: counterscreen for cytotoxicity. A549 ARE-Fluc cells, CellTiter-Fluor viability, 18-24 h. Potency, µM (series often up to 46 µM), inactives show top-dose activity change, negative = cytotoxicity, most hits filed as inhibitors. 390,000 compounds, 0.16% hits. AID 504648, 2011; note: % is set by controls: 0 for no effect and ±100 for the full control effect
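Cytotoxicity counterscreen: CellTiter-Fluor fluorescence was measured in A549 ARE_Fluc cells after 18-24 h of compound exposure in a concentration series. The subsequent BugLite luminescent read reports ARE-luciferase activity.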
S2 tox: Viability Counterscreen for Primary qHTS for Inhibitors of ATXN expression; AID 651635, 2014; 400,000 compounds, 0.49% hits; Potency, µM (top dose mostly 56.7 µM), usual class: cytotoxic; S2 cells (HEK-293 line with an ATXN2-luciferase reporter) viability, CellTiter-Fluor protease fluorescence, 24 h; note: nearly all actives have a fitted effect of over 40% in size
ATXN2 expr inh: Primary qHTS for Inhibitors of ATXN expression; 360,000 compounds, 0.72% hits; Potency, µM (highest dose often 57 µM), inactives show at the top dose activity change, negative = inhibition, hits mostly inhibitors; HEK-293 ATXN2-luciferase reporter, luminescence, 24 h; AID 1745845, 2022; note: % is set by controls: 0 for no effect and ±100 for the full control effect; nearly all actives have a fitted effect of over 55% in size
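qHTS (up to 57 uM final) was run with 24 h compound exposure of reporter cells at 37 °C. Each well was multiplexed: SteadyGlo luminescence measured ATXN2-luciferase expression after a fluorogenic Gly-Phe-AFC viability readout (25 uM final).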
Numbers without * were called inactive; [ ] = dose if it differs, or a comment. Calls come from the whole dose curve; as a rule, active = well fitted curve in the direction sought with a large enough effect; inconclusive = small, poorly fitted or top-dose-only effect, or another doubt; inactive = no such curve, though single readings can be large; an effect the other way counts as inactive or inconclusive. Potency is the fitted concentration of half-maximal effect.

`CCN(C(=O)CCc1nc(-c2ccc(C)cc2)no1)c1cccc(Cl)c1` gave Nrf2 block inconclusive, HepG2 viability -2%, TGFb inhibitor 13µM*, A549 viability -1%, S2 tox inactive and ATXN2 expr inh 13%.
`C=CCNC(=S)Nc1ccc(Cl)cc1F` gave Nrf2 block -26%, HepG2 viability -18%, TGFb inhibitor inconclusive, A549 viability -2%, S2 tox inconclusive and ATXN2 expr inh 1%.
`Cc1ccc(CNC(=O)c2c[nH]n3c(=O)c(Cc4ccc(Cl)cc4)c(C)nc23)cc1` gave Nrf2 block -29%, HepG2 viability 13µM*, TGFb inhibitor inconclusive, A549 viability -8%, S2 tox inactive and ATXN2 expr inh -22%.
COc1cccc(C(NC(C)=O)c2nc(-c3cccc(C(C)C)c3)cs2)c1 (centres undefined) was read as HepG2 viability -14%, TGFb inhibitor 18%, S2 tox inactive and ATXN2 expr inh -10%.
For COc1ccc(NC(=O)CN(C)C(=O)C2(c3ccccc3)CCCC2)cc1 the results were Nrf2 block 8.2µM*, HepG2 viability -3%, TGFb inhibitor -2%, A549 viability -4%, S2 tox inactive and ATXN2 expr inh -27%.
`C[C@@H]1[C@H](C)CC[C@]2(C(=O)O)CC[C@]3(C)C(=CC[C@@H]4[C@@]5(C)C[C@@H](O)[C@H](O)[C@@](C)(CO)[C@H]5CC[C@]43C)[C@@H]12` gave ATXN2 expr inh 2%.
For COc1ccc(-c2csc(NC(=O)CSCc3c(C)noc3C)n2)cc1OC the results were Nrf2 block 23µM*, HepG2 viability -33%, TGFb inhibitor 0%, A549 viability -8%, S2 tox inconclusive and ATXN2 expr inh -17%.
O=C(N/N=C/c1ccccn1)c1cc(-c2ccccc2)nc2ccccc12 was read as Nrf2 block inconclusive, HepG2 viability -22%, TGFb inhibitor 10µM*, A549 viability -19% and S2 tox inconclusive.
C#CCOCCOCCOCCNc1nc(N2CCN(C(=O)CCCCCCCCCCNC(=O)[C@H](CCCCN)n3cc(C)nn3)CC2)nc(N2CCN(C(=O)CCCCCCCCCCNC(=O)[C@@H]([C@H](C)O)n3cc(C)nn3)CC2)n1 was read as Nrf2 block inconclusive, HepG2 viability -41%, TGFb inhibitor inconclusive, A549 viability inconclusive and ATXN2 expr inh inconclusive.
`CN(Cc1ccccc1)c1ccc(C(CC(N)=O)NC(=O)Cc2ccc(Br)cc2)cc1[N+](=O)[O-]` (centres undefined) gave Nrf2 block -13%, HepG2 viability -69%, TGFb inhibitor inconclusive, A549 viability 0% and ATXN2 expr inh inconclusive.
Screening CN(C(=O)CSc1nc2ccccc2n1CC(=O)N(C)c1ccc(F)cc1)c1ccccc1 returned HepG2 viability -27%, TGFb inhibitor -21%, A549 viability -2%, S2 tox inconclusive and ATXN2 expr inh -14%.
Screening CC(NC(=O)CCc1nnc(-c2ccc(-c3ccccc3)cc2)o1)c1nc2ccccc2[nH]1 (centres undefined) returned Nrf2 block inconclusive, HepG2 viability -23%, TGFb inhibitor -24%, A549 viability -2%, S2 tox inactive and ATXN2 expr inh 3.8µM*.
`COc1cccc(/C=N/NC(=O)c2ccc(=O)n(C)c2)c1O` gave Nrf2 block inconclusive, HepG2 viability 4%, TGFb inhibitor -1%, A549 viability 1% and ATXN2 expr inh 15µM*.
O=C(Nc1ccc(F)cc1)c1nn(-c2ccccc2)c(=O)cc1Cl was read as Nrf2 block 18µM*, HepG2 viability -43%, TGFb inhibitor inconclusive, A549 viability inconclusive, S2 tox inconclusive and ATXN2 expr inh inconclusive.
Screening COc1ccc(/C=N/Nc2nc3ccccc3[nH]2)cc1OC returned Nrf2 block 23%, HepG2 viability -24%, TGFb inhibitor -28%, A549 viability 8%, S2 tox inactive and ATXN2 expr inh 45%.
For CSc1ncc(CN2CCc3c([nH]c4ccccc34)C2c2cccc(C)n2)cn1 (centres undefined) the results were Nrf2 block 1%, HepG2 viability -1%, TGFb inhibitor 1%, A549 viability -6%, S2 tox inactive and ATXN2 expr inh 5%.
For CC1CCCCC1NC(=O)CN1CCC(NC(=O)C(C)(C)C)CC1 (centres undefined) the results were HepG2 viability -4%, TGFb inhibitor 2% and S2 tox inconclusive.
O=C(C1c2ccccc2Oc2ccccc21)N1CCN(c2ccc(Cl)cc2)CC1 was read as Nrf2 block 26µM*, HepG2 viability -18%, TGFb inhibitor -8%, A549 viability inconclusive, S2 tox inconclusive and ATXN2 expr inh -28%.
`O=C(Oc1coc(CSc2nnc(NC(=O)c3cccs3)s2)cc1=O)c1ccccc1` gave Nrf2 block 14%, HepG2 viability -9%, TGFb inhibitor 3%, A549 viability -2%, S2 tox inactive and ATXN2 expr inh 7%.
Screening Nc1cc2c(cc1C(=O)c1ccc(Cl)cc1)OCCO2 returned Nrf2 block 8%, HepG2 viability 3%, TGFb inhibitor 23%, A549 viability -9%, S2 tox inconclusive and ATXN2 expr inh -10%.
CCC(=O)NC(c1ccco1)c1cc(Br)c2cccnc2c1O (centres undefined) was read as HepG2 viability -18%, TGFb inhibitor 4µM*, S2 tox inconclusive and ATXN2 expr inh 5µM*.
C=CC[C@H](CC(=O)NCCO)C(=O)NC[C@H](OC(=O)[C@@H](CC=C)Cc1ccc(F)cc1)c1ccccc1 was read as Nrf2 block -6%, HepG2 viability -20%, TGFb inhibitor -1%, A549 viability 2%, S2 tox inactive and ATXN2 expr inh 10%.
Screening COc1cc(C2c3cc4c(cc3OC(NNC(N)=S)C2C)OCO4)cc(OC)c1OC (centres undefined) returned Nrf2 block 16%, HepG2 viability -23%, TGFb inhibitor inconclusive, A549 viability -15%, S2 tox inconclusive and ATXN2 expr inh 4%.
CCOc1cc(CNc2ccc(N3CCCCC3)cc2)cc(Br)c1OCC(=O)NC(C)(C)C was read as Nrf2 block 16µM*, HepG2 viability -35%, TGFb inhibitor inconclusive, A549 viability inconclusive, S2 tox inactive and ATXN2 expr inh -17%.
Screening Cc1ccccc1-n1cc(-c2ccccc2)nc1SCC(=O)Nc1ccc(F)cc1 returned HepG2 viability -3%, TGFb inhibitor inconclusive, A549 viability -11%, S2 tox inactive and ATXN2 expr inh -23%.
Screening O=C(O)c1ccccc1C(=O)Nc1ccc(S(=O)(=O)NC2CCCCC2)cc1 returned Nrf2 block -3%, HepG2 viability -2%, TGFb inhibitor inconclusive, A549 viability -2%, S2 tox inactive and ATXN2 expr inh 5%.
